The record followed here is PubChem BioAssay (NCI).

Each structure is given as a SMILES string. Values joined by “and” are separate entries in the source; they are usually repeats but may differ in a detail not shown here. Identical values can stand only once. Compounds without any hit were thinned out: in the full panel of roughly 79,000, 15% have a hit. Unmarked numbers belong to inactive results. Active and inactive are the calls of the source. Rule as the data show it: active = growth inhibition above about 70%; inactive = the rest.

Assay [1] can be described thus: NCI Yeast Anticancer Drug Screen. Data for the rad50 strain (AID 155).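 Also: 0% = growth of vehicle-only cultures of the same strain.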 Particulars: S. cerevisiae rad50 strain growth inhibition, stronger effect = higher value. In outline:
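Cells are treated with compound, grown, and their growth is then scored against vehicle-only cultures of the same repair-deficient yeast strain.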

The nature of assay [2]: NCI Yeast Anticancer Drug Screen. Data for the mec2-1 strain (AID 157). The note with it: S. cerevisiae mec2-1 strain, stronger effect = higher value. An outline of the steps:
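Mutant yeast (mec2-1) grown with compound; growth inhibition relative to vehicle control reported.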

A short description of assay [3]: NCI Yeast Anticancer Drug Screen. Data for the sgs1 mgt1 strain (AID 161).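 Also: 0% = growth of cultures given vehicle only.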 The note with it: S. cerevisiae sgs1 mgt1 strain, stronger effect = higher value. In outline: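 Growth of a repair-deficient yeast mutant was monitored after compound treatment and expressed as inhibition relative to vehicle-treated cultures.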
Assay [4] can be described thus: NCI Yeast Anticancer Drug Screen. Data for the cln2 rad14 strain (AID 165).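 Also: 0% = growth equal to vehicle treated cultures.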 Particulars: S. cerevisiae cln2 rad14 strain, stronger effect = higher value. In outline: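 Readout is yeast growth inhibition versus vehicle-treated controls, using a strain with cln2 and rad14 alterations exposed to compound.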
Assay [5] is described as follows: NCI Yeast Anticancer Drug Screen. Data for the bub3 strain (AID 167). Particulars: S. cerevisiae bub3 mutant strain, stronger effect = higher value. In outline: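 Part of a panel of yeast mutants defective in DNA damage repair or cell cycle regulation. Each strain is grown with compound, and inhibition is calculated relative to solvent-treated cultures.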
Assay [6] in a line: NCI Yeast Anticancer Drug Screen. Data for the mlh1 rad18 strain (AID 175). Particulars: S. cerevisiae mlh1 rad18 strain growth inhibition, stronger effect = higher value. An outline of the steps:
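Genetically defined yeast (DNA repair-deficient) exposed to compounds; growth inhibition determined relative to vehicle.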

Where [7] appears, read: at 5.0 µM (retest, dose inferred, filed as 0.5).
The mark [8] stands for this setting: at 50.0 µM (retest, dose inferred, filed as 5.0).

Take `Cn1c(=O)c2[nH]cnc2n(C)c1=O.[CH2-]C(Cc1cccc2cc(C(=O)O)c(=O)oc12)OC.[Hg+2].[OH-]` (centres undefined): the growth inhibition in assay [1] (setting [7]) was 1%; in assay [1] (setting [8]) it was 6%; in assay [1] (at 50.0 µM), 46%; in assay [2] (setting [7]) it was -3%; in assay [2] (setting [8]), 14%; in assay [2] (at 50.0 µM), 96.7% (active). Moreover, the growth inhibition in assay [3] (setting [7]) was -6%; in assay [3] (setting [8]) it was 21%; in assay [3] (at 50.0 µM), 93.5% (active); in assay [4] (setting [7]) it was 25%; in assay [4] (setting [8]), -29%; in assay [4] (at 50.0 µM), 93.2% (active). For the same compound, the growth inhibition in assay [5] (setting [7]) was -20%; in assay [5] (setting [8]) it was -16%; in assay [5] (at 50.0 µM) it was 96.8% (active); in assay [6] (setting [7]), -7%; in assay [6] (setting [8]) it was 17%; in assay [6] (at 50.0 µM), 98.3% (active).
`C/C(=N\O)C(CN(C)C)C(c1ccccc1)c1c(O)c2ccccc2oc1=O` (centres undefined): the growth inhibition in assay [1] (setting [7]) was 25%; in assay [1] (setting [8]) it was 25%; in assay [1] (at 50.0 µM) it was 76.5% (active); in assay [2] (setting [7]), 12%; in assay [2] (setting [8]), 12%; in assay [2] (at 50.0 µM) it was 63.4%. Moreover, the growth inhibition was 15% in assay [3] (setting [7]); 15% in assay [3] (setting [8]); 82.2% (active) in assay [3] (at 50.0 µM); 4% in assay [4] (setting [7]); 4% in assay [4] (setting [8]); 75.8% (active) in assay [4] (at 50.0 µM). Besides, the growth inhibition in assay [5] (setting [7]) was 12%; in assay [5] (setting [8]), 12%; in assay [5] (at 50.0 µM) it was 74.7% (active); in assay [6] (setting [7]) it was 14%; in assay [6] (setting [8]) it was 14%; in assay [6] (at 50.0 µM) it was 75.2% (active).
Regarding `CC/C(=C/c1ccc2c(c1)OCO2)[N+](=O)[O-]`, the growth inhibition in assay [1] (setting [7]) is 89% (active); in assay [1] (setting [8]), 99% (active); in assay [1] (at 50.0 µM), 99.3% (active); in assay [2] (setting [7]), 59%; in assay [2] (setting [8]), 99% (active); in assay [2] (at 50.0 µM), 99.8% (active). Moreover, the growth inhibition in assay [3] (setting [7]) is 68%; in assay [3] (setting [8]), 99% (active); in assay [3] (at 50.0 µM), 99.7% (active); in assay [4] (setting [7]) it was 28%; in assay [4] (setting [8]), 100% (active); in assay [4] (at 50.0 µM), 99.1% (active). For the same compound, the growth inhibition is 83% (active) in assay [5] (setting [7]); 99% (active) in assay [5] (setting [8]); 98.5% (active) in assay [5] (at 50.0 µM); 66% in assay [6] (setting [7]); 99% (active) in assay [6] (setting [8]); 99.4% (active) in assay [6] (at 50.0 µM).
As for `O=C(Nc1ccccc1)OC(C[N+](=O)[O-])C(Cl)(Cl)Cl` (centres undefined), the growth inhibition in assay [1] (setting [7]) is 12%; in assay [1] (setting [8]), 99% (active); in assay [1] (at 50.0 µM) it was 99.3% (active); in assay [2] (setting [7]), 10%; in assay [2] (setting [8]), 100% (active); in assay [2] (at 50.0 µM), 95.8% (active). The growth inhibition in assay [3] (setting [7]) is 5%; in assay [3] (setting [8]) it was 99% (active); in assay [3] (at 50.0 µM), 99.1% (active); in assay [4] (setting [7]), 10%; in assay [4] (setting [8]), 91% (active); in assay [4] (at 50.0 µM), 42.6%. Further, the growth inhibition in assay [5] (setting [7]) is 2%; in assay [5] (setting [8]), 100% (active); in assay [5] (at 50.0 µM), 99.2% (active); in assay [6] (setting [7]), 11%; in assay [6] (setting [8]) it was 99% (active); in assay [6] (at 50.0 µM), 99.2% (active).
For `O=[N+]([O-])/C=C/c1cc2c(cc1Br)OCO2`, the growth inhibition in assay [1] (setting [7]) is 78% (active); in assay [1] (setting [8]), 89% (active); in assay [1] (at 50.0 µM), 98.5% (active); in assay [2] (setting [7]), 53%; in assay [2] (setting [8]), 89% (active); in assay [2] (at 50.0 µM) it was 99.2% (active). Also, the growth inhibition in assay [3] (setting [7]) is 73% (active); in assay [3] (setting [8]), 87% (active); in assay [3] (at 50.0 µM), 97.9% (active); in assay [4] (setting [7]) it was 26%; in assay [4] (setting [8]), 62%; in assay [4] (at 50.0 µM), 94.2% (active). For the same compound, the growth inhibition was 48% in assay [5] (setting [7]); 89% (active) in assay [5] (setting [8]); 82.5% (active) in assay [5] (at 50.0 µM); 68% in assay [6] (setting [7]); 88% (active) in assay [6] (setting [8]); 98.5% (active) in assay [6] (at 50.0 µM).
In the case of `CC(C)CCC[C@@H](C)[C@H]1CC[C@H]2[C@@H]3CC[C@H]4C[C@H](NCCCl)CC[C@]4(C)[C@H]3CC[C@]12C`, the growth inhibition was 28% in assay [1] (setting [7]); 36% in assay [1] (setting [8]); 52% in assay [1] (at 50.0 µM); 15% in assay [2] (setting [7]); 26% in assay [2] (setting [8]); 43.6% in assay [2] (at 50.0 µM). The growth inhibition in assay [3] (setting [7]) is 40%; in assay [3] (setting [8]), 68%; in assay [3] (at 50.0 µM), 49.1%; in assay [4] (setting [7]), 28%; in assay [4] (setting [8]) it was 7%; in assay [4] (at 50.0 µM), 51%. Further, the growth inhibition is 45% in assay [5] (setting [7]); 49% in assay [5] (setting [8]); 42.2% in assay [5] (at 50.0 µM); 22% in assay [6] (setting [7]); 27% in assay [6] (setting [8]); 55% in assay [6] (at 50.0 µM).
Take `CC(=O)OC(C)(C)/C=C/C(=O)[C@](C)(O)[C@H]1[C@H](O)C[C@@]2(C)[C@@H]3CC=C4[C@@H](C[C@H](O)[C@H](O)C4(C)C)[C@]3(C)C(=O)C[C@]12C`: the growth inhibition in assay [1] (setting [7]) was 15%; in assay [1] (setting [8]) it was 98% (active); in assay [1] (at 50.0 µM), 92.1% (active); in assay [2] (setting [7]) it was 52%; in assay [2] (setting [8]), 99% (active); in assay [2] (at 50.0 µM), 93.5% (active). In addition, the growth inhibition in assay [3] (setting [7]) is 13%; in assay [3] (setting [8]), 98% (active); in assay [3] (at 50.0 µM), 93.3% (active); in assay [4] (setting [7]), 43%; in assay [4] (setting [8]), 98% (active); in assay [4] (at 50.0 µM), 91.1% (active). Besides, the growth inhibition in assay [5] (setting [7]) is 65%; in assay [5] (setting [8]) it was 99% (active); in assay [5] (at 50.0 µM), 91.5% (active); in assay [6] (setting [7]), 55%; in assay [6] (setting [8]), 98% (active); in assay [6] (at 50.0 µM), 91.8% (active).
For the compound `O=C1c2ccccc2-c2c3c(cc4ccnc1c24)OCO3`, the growth inhibition is 96% (active) in assay [1] (setting [7]); 97% (active) in assay [1] (setting [8]); 86.2% (active) and 86.5% (active) in assay [1] (at 50.0 µM); 57% in assay [2] (setting [7]); 96% (active) in assay [2] (setting [8]); 84.8% (active) and 88.2% (active) in assay [2] (at 50.0 µM). In addition, the growth inhibition was 50% in assay [3] (setting [7]); 96% (active) in assay [3] (setting [8]); 86.6% (active) and 86.2% (active) in assay [3] (at 50.0 µM); 37% in assay [4] (setting [7]); 95% (active) in assay [4] (setting [8]); 81.7% (active) and 87% (active) in assay [4] (at 50.0 µM). Further, the growth inhibition in assay [5] (setting [7]) was 61%; in assay [5] (setting [8]) it was 95% (active); in assay [5] (at 50.0 µM), 87.5% (active) and 87.3% (active); in assay [6] (setting [7]), 73% (active); in assay [6] (setting [8]), 95% (active); in assay [6] (at 50.0 µM) it was 85.8% (active) and 88% (active).
